# Measurements as given in PubChem BioAssay (NCI).
# About 83,000 compounds went through this panel and 20% of them were active in at least one assay; those are over-represented in the sample as a whole.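 Each cell line was grown in a 96-well plate and treated with one concentration of compound for 48 hours. Values below 10 were considered active.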 Values without a mark were called inactive. The source made the active and inactive calls.
# Key:
# Experiment in all cases: NCI-60 one-dose screen, 48 h (100 = growth as untreated, 0 = no growth, -100 = all killed)
# SR leukemia = settings: 10 µM unless noted
# RPMI-8226 leukemia = settings: 10 µM unless noted
# OVCAR-8 ovarian = settings: 10 µM unless noted
# OVCAR-5 ovarian = settings: 10 µM unless noted
# OVCAR-4 ovarian = settings: 10 µM unless noted
# SK-OV-3 ovarian = settings: 10 µM unless noted
# IGROV1 ovarian = settings: 10 µM unless noted
# OVCAR-3 ovarian = settings: 10 µM unless noted
# HS 578T breast = settings: 10 µM
# NCI/ADR-RES ovarian = settings: 10 µM unless noted
# T-47D breast = settings: 10 µM unless noted
# BT-549 breast = settings: 10 µM unless noted
# MDA-MB-435 melanoma = settings: 10 µM unless noted
# MCF7 breast = settings: 10 µM unless noted
# HCT-116 colon = settings: 10 µM unless noted
# HCC-2998 colon = settings: 10 µM unless noted
# KM12 colon = settings: 10 µM unless noted
# SW-620 colon = settings: 10 µM unless noted
Compound,growth (SR leukemia),growth (RPMI-8226 leukemia),growth (OVCAR-8 ovarian),growth (OVCAR-5 ovarian),growth (OVCAR-4 ovarian),growth (SK-OV-3 ovarian),growth (IGROV1 ovarian),growth (OVCAR-3 ovarian),growth (HS 578T breast),growth (NCI/ADR-RES ovarian),growth (T-47D breast),growth (BT-549 breast),growth (MDA-MB-435 melanoma),growth (MCF7 breast),growth (HCT-116 colon),growth (HCC-2998 colon),growth (KM12 colon),growth (SW-620 colon)
CCCCCCCCCCCCCCCc1cc(O)ccc1[N+](=O)[O-],74.5%,36.3%,76.9%,94%,87.2%,92%,73.9%,87.7%,82.1%,77.1%,61.2%,76.4%,96.8%,66%,64.7%,104%,89.3%,–
C/C=C(\C)C(C(=O)NC1CCCCC1)N(C(=O)C1CCc2cc(F)ccc2O1)c1ccc([N+](=O)[O-])cc1 (stereo not drawn),101%,79.1%,88.4%,93.4%,79%,90.5%,85.8%,89.4%,80.2%,85.7%,88.1%,90.1%,87.7%,77%,60.3%,98.4%,95.8%,94.9%
N=C(N)c1ccc(-c2ccc(-c3cc(Cl)cc(Cl)c3)o2)nc1,-27.4% (active),-45.2% (active),-49.4% (active),-62.3% (active),-57.7% (active),-86.5% (active),-41.3% (active),-95.2% (active),83.4%,-29.8% (active),-66.1% (active),91.2%,-78.1% (active),-67.1% (active),-74% (active),-41.9% (active),–,–
CCc1ccc2c(c1)N(CCO)C1=C(C(=O)OC1)C2c1cccc(Br)c1 (stereo not drawn),28.6%,24.7%,33.7%,36.4%,59.9%,28.1%,39.3%,-10.6% (active),3.25% (active),9.74% (active),47.5%,46.6%,-62.5% (active),21.1%,26.9%,–,19.2%,26.8%
COc1c(C(=O)/C=C/c2ccc(C)o2)c(O)cc2occc12,42.8%,82.5%,84.8%,107%,80.9%,88.6%,69.3%,47.6%,65.8%,52.2%,66.6%,67.5%,-28.3% (active),38.5%,52.8%,79.4%,45.4%,–
COc1ccc(/C(=C\c2cc(OC)c(OC)c(OC)c2)C(=O)N2CCN(c3ccccc3)CC2)cc1O,87.7%,73.5%,96.8%,101%,98.1%,111%,102%,111%,87.8%,93.9%,87.4%,103%,–,92.5%,106%,98.1%,96.7%,104%
COc1ccc(-c2nc(-c3ccccc3OCc3ccccc3OC)nc(C)c2C(C)=O)cc1,78.8%,73%,86.9%,94.1%,94.9%,96.1%,89.7%,102%,72.8%,83.7%,61%,98.4%,90.4%,83.8%,66.4%,86.2%,64.4%,–
Cc1ccc(NC(=O)c2[nH]c(SCCN(C)C)nc2-c2ccc(F)cc2)cc1C#Cc1cnc2cccnn12,-35.9% (active),-6.17% (active),-12.2% (active),11.6%,-59.2% (active),98.5%,78.6%,102%,88.3%,11.1%,84.2%,94.8%,25.7%,23.1%,-64.3% (active),96.3%,-6.46% (active),–
CCSc1ccc([C@@H]2[C@@H](N)C(=O)N2c2cc(OC)c(OC)c(OC)c2)cc1,14.4%,18%,32.4%,42.7%,54.4%,44%,47.9%,-23.8% (active),34.5%,3.99% (active),60.3%,32.7%,-59.7% (active),19.6%,10.2%,31.2%,19.4%,–
COc1ccc(-c2[nH]nc(N)c2-c2cc(OC)c(OC)c(OC)c2)cc1,-23.7% (active),-8.96% (active),7.81% (active),38.8%,64.2%,4.97% (active),1.08% (active),-28.3% (active),25.6%,-9.45% (active),52.8%,3.37% (active),–,16.3%,6.24% (active),1.36% (active),3.55% (active),23%
Cc1ccccc1CNc1ncnc2[nH]ncc12,60.9%,88.5%,59.7%,89.6%,78%,100%,-19.4% (active),117%,165%,106%,96.9%,105%,–,104%,100%,105%,112%,114%
O=C1OCC2=C1C(c1cccc(Br)c1)c1cc3c(cc1N2CCO)OCCO3 (stereo not drawn),29.8%,21.4%,9.03% (active),39.5%,53.4%,32.3%,18.3%,-61.5% (active),8.74% (active),8.43% (active),76.9%,21.4%,-40.4% (active),18.2%,6.29% (active),–,-33.9% (active),21.3%
COc1ccc(/C(=C\c2ccc3c(c2)OCO3)C(=O)Nc2nc3ccc(F)cc3s2)cc1OC,92.5%,102%,110%,104%,93.8%,100%,95.8%,90.7%,104%,123%,101%,97.1%,99.8%,94.9%,97.7%,109%,96.3%,104%
CCOC(=O)c1sc2nc(-c3cc4ccccc4o3)cc(-c3ccc(Cl)cc3)c2c1N,71.6%,42.4%,112%,112%,101%,104%,81.2%,103%,91.9%,112%,103%,148%,222%,110%,105%,109%,99.7%,–
CCN(CC)CCCC(C)Nc1cnc(C(=O)Nc2cc(C)cc3cccnc23)cn1 (stereo not drawn),81.9%,78%,86.9%,97.6%,58.8%,104%,68.7%,20.5%,79.9%,92.7%,32.6%,93.3%,83.7%,57.3%,18%,89.8%,97.9%,–
CCN(CC)CCCC(C)Nc1cnc(C(=O)Nc2cccc3ccc(OC)nc23)cn1 (stereo not drawn),-5.71% (active),23.8%,68.2%,91.3%,98.1%,87%,78.3%,-30.7% (active),69.5%,76.1%,83.9%,83.2%,-58.2% (active),20.1%,-36% (active),90.9%,36.3%,–
COc1ccc2nc(C)cc(Nc3ccccc3O)c2c1,-32.8% (active),25%,32.6%,108%,-76.1% (active),-41.5% (active),44.9%,-35.5% (active),-3.7% (active),46.9%,44%,35%,64.4%,67.7%,29.9%,112%,86.9%,82%
COc1ccc(NC(=O)/C=C/c2ccc(Cl)c(Cl)c2)cn1,95.2%,49.7%,61.1%,84.6%,20.5%,101%,67.8%,96.6%,92.6%,1.03% (active),71%,67.1%,91.1%,71.7%,84.8%,118%,78.2%,–
